CBFb RUNX1 block: CBF-beta/RUNX1 interaction disruption; Q01196+Q13951; AlphaScreen CBFb-His/RUNX1-biotin binding, biochemical; Potency, µM (titrated, usually from 59.8 µM), inactives show at the highest dose activity, negative = inhibition, actives largely listed as inhibitors; 230,000 tested, under 10 active; AID 1477; note: % of control where 0% means no effect
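CBFb-His/RUNX1-biotin, 30 nM each, preincubated 20 min RT; compound 15 min RT; Ni + streptavidin beads 50 ng each, 90 min RT; AlphaScreen read.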
Eya2 inh: blocks the phosphatase activity of human Eya2; O00167; recombinant Eya2, OMFP fluorescence dephosphorylation (OMFP is methylfluorescein phosphate); Potency, µM (highest dose often 76.9 µM), for the others: top-dose activity, negative = inhibition, hits mostly inhibitors; 0.006% of 330,000 active; AID 488837; note: potency is the fitted concentration of half-maximal effect; % is set by controls: 0 for no effect and ±100 for the full control effect
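Eya2 protein (added as 0.2 uM solution) was preincubated with compound for 10 min at ambient temperature in 50 mM HEPES pH 7.5, 50 mM NaCl, 5 uM MgCl2, 0.05% BSA, 1 mM DTT. OMFP (added at 50 uM) then reacted 10 min; fluorescence read at 485/525 nm.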
TR SRC2 fluor cs: counter-screen for TRb-SRC2 inhibitors: fluorescence interference | 0.29% of 280,000 active | Potency, µM (doses to about 106 µM), inactives show at the top dose fluorescence change, negative = quenching | AID 1479 | TRb/SRC2 Texas Red total fluorescence interference; active = well fitted curve in either direction with a large enough effect; inconclusive = small, poorly fitted or top-dose-only effect; note: potency is the fitted concentration of half-maximal effect; % is set by controls: 0 for no effect and ±100 for the full control effect
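Human TRb ligand-binding domain at 0.6 uM with 20 nM Texas Red SRC2 peptide in Tris buffer containing 1 uM T3 and 5% DMSO, incubated with compound 5 h at ambient temperature. Total fluorescence (555/632 nm) calculated as parallel + 2 × perpendicular.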
USP2a inh: USP2a (human) protease inhibition. O75604. AID 463254. USP2 core, Ub-CHOP2 coupled fluorogenic reporter, 485/531. Potency, µM (highest dose often 38.3 µM), inactives show top-dose activity change, negative = inhibition, actives largely listed as inhibitors. 0.01% of 330,000 active;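 note: potency is the fitted concentration of half-maximal effect; plate controls were DMSO wells for no effect and full inhibition by NEM control for full effect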
Target sequence (O75604 whole entry, looked up): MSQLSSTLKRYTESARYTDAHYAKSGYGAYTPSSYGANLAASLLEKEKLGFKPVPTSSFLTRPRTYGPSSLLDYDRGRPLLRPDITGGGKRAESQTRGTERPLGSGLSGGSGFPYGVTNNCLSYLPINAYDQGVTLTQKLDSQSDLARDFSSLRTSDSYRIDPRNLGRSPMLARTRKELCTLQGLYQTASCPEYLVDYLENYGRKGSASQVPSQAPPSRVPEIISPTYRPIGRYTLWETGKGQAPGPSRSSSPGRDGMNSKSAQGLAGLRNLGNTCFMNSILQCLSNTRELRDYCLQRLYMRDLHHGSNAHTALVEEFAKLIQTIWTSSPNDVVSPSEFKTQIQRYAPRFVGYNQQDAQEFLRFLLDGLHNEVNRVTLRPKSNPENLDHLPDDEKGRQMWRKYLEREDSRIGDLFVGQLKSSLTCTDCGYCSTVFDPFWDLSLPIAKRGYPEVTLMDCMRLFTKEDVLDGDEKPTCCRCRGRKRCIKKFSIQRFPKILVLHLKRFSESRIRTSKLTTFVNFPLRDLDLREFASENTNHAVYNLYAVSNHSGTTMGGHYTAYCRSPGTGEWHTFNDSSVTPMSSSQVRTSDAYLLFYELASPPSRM
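Cell-free coupled assay: 10nM USP2 core preincubated 30min RT with compound in Tris-HCl pH 8.0/CaCl2/CHAPS buffer, then 25nM Ub-CHOP2 and 25nM reporter substrate; fluorescence (Ex 485/Em 531) read after 60min RT, normalized to NEM inhibition, concentration-response curves fitted.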
TSHR antag: human thyrotropin receptor antagonism. P16473. TSHR-expressing cells, TSH-stimulated cAMP HTRF, 2 h; stronger effect = lower value. activity change, negative = inhibition, % at 11.5 µM. 0.2% of 330,000 active;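 active = activity change below a set negative limit, meaning inhibition stronger than a set level, cut at about -70% in these data; inconclusive = activity change between two set negative limits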; note: % is set by controls: 0 for no effect and ±100 for the full control effect
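Inhibition of cAMP made by TSHR-expressing cells under TSH stimulation (4nM final, EC80; 2 h, 37 deg C) is quantified with a one-step lysis HTRF kit, anti-cAMP cryptate versus cAMP-d2.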
TRb-SRC2 inh: disrupts binding of human TR beta to SRC2. P10828. Potency, µM (top dose mostly 106 µM), for the others: at the top dose activity change, negative = inhibition, usual class: inhibitors. TRbeta-SRC2 peptide binding, fluorescence polarization; receptor liganded with 1 µM T3. 0.065% of 280,000 active;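 note: potency is the fitted concentration of half-maximal effect; plate controls were bound peptide for no effect and peptide without receptor for full effect; nearly all actives have a fitted effect of over 50% in size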
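Human TRb ligand-binding domain (0.6 uM) is mixed with 20 nM Texas Red SRC2 peptide and 1 uM T3; after compound addition and 5 hr at ambient temperature, polarization is measured and normalized to unbound and bound controls.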
Active calls of the source: *; ? = inconclusive; . = not tested or not shown; [ ] = another dose, or the depositor's remark. Only some compounds are listed: those with a hit (about 0.38% of all), similar ones and a draw of the others. Unless noted, calls come from the whole dose curve; as a rule, active = well fitted curve in the direction sought with a large enough effect; inconclusive = small, poorly fitted or top-dose-only effect, or another doubt; inactive = no such curve, though single readings can be large; an effect the other way counts as inactive or inconclusive.

SMILES | CBFb RUNX1 block | Eya2 inh | TR SRC2 fluor cs | USP2a inh | TSHR antag | TRb-SRC2 inh
CCCCCCCCCCCCC1=C(OC(C)=O)C(=O)c2ccccc2C1=O | . | . | -0.2%[201 µM] | . | . | -9.3%[201 µM]
COC(=O)C1=C(c2ccc(-c3ccccc3)c(F)c2)C[C@@H]2CC[C@H]1N2C(=O)NCCOc1ccccc1 | . | -13.4% | . | 2.0% | -89.1* | .
CCOc1ccc(-c2nc3cc(NC(=O)COc4cccc(C)c4)ccc3o2)cc1 | . | . | 14.1µM*[quencher] | . | . | ?
CCOP(=O)(OCC)C(NC(=O)c1cccc2ccccc12)C(Cl)(Cl)Cl (stereo not given) | -4.9% | -2.5% | 31.6µM*[quencher] | 2.8% | 50.5 | -17.2%[53 µM]
C[C@]12CC[C@H](O)C[C@H]1CC[C@@H]1[C@@H]2CC[C@]2(C)[C@@H](C3=CC(=O)OC3)CC[C@]12O | . | 16.5% | . | 0.7% | -78.1* | .
ClC1=C(Cl)C2(Cl)C3C4OC4C(Cl)C3C1(Cl)C2(Cl)Cl (stereo not given) | . | . | -1.1%[201 µM] | . | . | 8.2%[201 µM]
C[C@]12CC[C@H]3C(CCC4(O)CC(O)CC[C@]34C=O)C1=CC[C@H]2c1ccc(=O)oc1 (stereo not given in full) | . | -1.3% | . | 5.2% | ? | .
O=C(Cc1cc(=O)[nH][nH]1)N/N=C/c1ccccc1Cl | -1.4% | -4.2% | 1413µM*[quencher] | 0.0% | 27.4 | -9.5%
COc1cccc(C(=O)NN(C(=O)c2cc(C)cc(C)c2)C(C)(C)C)c1C | . | . | 3.0%[201 µM] | . | . | -0.2%[201 µM]
COc1ccc(-c2nc3ccccc3c(=O)n2-c2ccc(OC)cc2)cc1 | -6.0% | -6.7% | -1.3%[53 µM] | -1.5% | 33.0 | 6.5%[53 µM]
CC(=O)O[C@H]1[C@H]2O[C@]23[C@@H]2CC[C@]4(O)C[C@@H](O)CC[C@]4(C)C2CC[C@]3(C)[C@H]1c1ccc(=O)oc1 (stereo not given in full) | . | 13.3% | . | -0.1% | -79.3* | .
Cc1ccccc1-[n+]1c(-c2ccccc2)cc(-c2ccccc2)cc1-c1ccccc1 | . | -5.2% | . | 1.2% | -74.8* | .
CCn1nc(-c2ccccc2)nc2c(=O)n(C)c(=O)nc1-2 | . | 56.2µM* | -5.0% | 23.4% | -4.0 | ?
COc1cc(N2CCOCC2)ccc1C=C1C(=O)NC(=O)NC1=O | -6.3% | -0.6% | 31.6µM*[quencher] | 3.0% | 25.6 | -20.7%[53 µM]
CCOP(=O)(OCC)C(NC(=O)c1ccccc1C)C(Cl)(Cl)Cl (stereo not given) | -18.9% | 0.5% | 3.16µM*[quencher] | 1.1% | 50.5 | -0.2%[53 µM]
CCOP(=O)(OCC)C(NC(=O)c1cccc(C)c1)C(Cl)(Cl)Cl (stereo not given) | 11.1% | -2.2% | -2.5% | 1.4% | 14.7 | -0.4%
COP(=S)(OC)Oc1c(Cl)cc(C)cc1Cl | . | . | 1.8%[201 µM] | . | . | 11.2%[201 µM]
C[C@]12CC[C@H](O)C[C@H]1CC[C@@H]1[C@@H]2C[C@@H](O)[C@]2(C)[C@@H](C3=CC(=O)OC3)CC[C@]12O | . | 8.3% | . | 0.7% | -75.3* | .
CNC(=O)Oc1cc(C)cc(C(C)C)c1 | . | . | -3.3%[201 µM] | . | . | 0.5%[201 µM]
CN(C)c1ccc(/C=C/C=C2/C(=O)NC(=O)N(c3ccccc3)C2=O)cc1 | -1.7% | -8.1% | 3.16µM*[fluorescent] | -0.1% | -10.9 | ?
C1=Cc2cccc3cccc1c23 | . | . | -1.2%[201 µM] | . | . | 1.7%[201 µM]
CCOP(=S)(OCC)SCSCC | . | . | -2.0%[201 µM] | . | . | -0.1%[201 µM]
Cc1cccc(OCC(=O)N2CCN(Cc3cccnc3)CC2)c1 | -3.5% | -8.0% | 1.9% | -1.1% | -0.3 | -0.1%
Cc1nc2c(=O)n(C)c(=O)nc-2n(C)n1 | 9.7% | 35.5µM* | -2.4% | -0.8% | 31.4 | -16.0%
Oc1ccccc1-[n+]1c(-c2ccccc2)cc(-c2ccccc2)cc1-c1ccccc1 | . | -1.2% | . | -0.2% | -1.1 | .
C/C(=N\NC(=O)Nc1cc(F)cc(F)c1)c1ncccc1C(=O)O | . | . | -1.6%[201 µM] | . | . | 2.2%[201 µM]
COc1cc(N2CCOCC2)ccc1/C=C1\C(=O)NC(=O)N(Cc2cccs2)C1=O | -3.9% | -5.1% | 3.2% | 1.2% | -6.5 | 2.2%
